Measured values published in PubChem BioAssay (NCATS).
Records with an inconclusive call do not appear. The source made the active and inactive calls. The call rests on the fitted dose curve; in most records, active means well fitted inhibition curve with a large enough effect; inconclusive means small, poorly fitted or top-dose-only effect; inactive means flat fitted curve, though single readings scatter.

system: CRL-7250; experiment: qHTS assay to identify novel small-molecules to repurpose for Merkel cell carcinoma treatment (AID 1296009); details: MCC and control cell lines, CellTiter-Glo viability, 72 h; at 44.8 µM (top of the series) unless noted; further: nearly all actives have a fitted effect of over 60% in size
Summary of the method: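 Cells were incubated with compound for 72 hr at 37 degree celsius before CellTiter-Glo addition. Luminescence was normalized with no-cell wells as full cytotoxicity and DMSO as baseline.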

| SMILES | outcome |
| --- | --- |
| Nc1ccn([C@@H]2O[C@H](CO)[C@@H](O)C2O)c(=O)n1 (stereo partly specified) | inactive |
| O=C(O)c1ccc[n+]([O-])c1 | inactive |
| CCCCCCCCCCOc1cc2c(=O)c(C(=O)OCC)c[nH]c2cc1OCC | inactive [at 4.96 µM] |
| CNNCc1ccc(C(=O)NC(C)C)cc1 | inactive |
| CCN1CCC[C@H]1CNC(=O)c1c(O)c(Cl)cc(Cl)c1OC | inactive |
| O=C(O)CSCC(=O)NC1CCSC1=O (stereo unspecified) | inactive |
| N#CCC(=O)NN | inactive |
| CCC(Cc1c(I)cc(I)c(N)c1I)C(=O)O (stereo unspecified) | inactive |
| CCOc1nc2cccc(C(=O)O)c2n1Cc1ccc(-c2ccccc2-c2nn[nH]n2)cc1 | inactive |
| Cc1cc(C(C#N)c2ccc(Cl)cc2)c(Cl)cc1NC(=O)c1cc(I)cc(I)c1O (stereo unspecified) | inactive |
| CC(N=C(NC#N)Nc1ccncc1)C(C)(C)C (stereo unspecified) | inactive |
| COc1cc2nc(Cl)nc(N)c2cc1OC | inactive |
| CC(=O)N(CC(O)CO)c1c(I)c(C(=O)NCC(O)CO)c(I)c(C(=O)NCC(O)CO)c1I (stereo unspecified) | inactive |
| O=c1cc[nH]c(=O)[nH]1 | inactive |
| CC(C)(Oc1ccc(C2CC2(Cl)Cl)cc1)C(=O)O (stereo unspecified) | inactive [at 92 µM] |
| CCN(CC)CCNC(=O)c1ccc(N)cc1 | inactive |
| CCNC(=O)/C=C/c1cccc(Br)c1 | inactive |
| COc1ccc(C(=O)NCc2ccc(OCCN(C)C)cc2)cc1OC | inactive |
| O=P(O)(O)C(O)(Cn1ccnc1)P(=O)(O)O | inactive [at 17.4 µM] |
| Cc1ccc2ccc(Cl)cc2n1 | inactive |
| O=C1O[C@H](CO)[C@@H](O)[C@H](O)[C@H]1O | inactive |
